According to PubChem BioAssay (NCI):
Compounds without any hit were thinned out: in the full panel of roughly 83,000, 20% have a hit.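 Single-concentration screen, 48 h exposure, 96-well plates. Endpoint: percent growth. Below 10 = active.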 Calls of active or inactive are those of the source.

Tests used:
Test in all cases: NCI-60 one-dose screen, 48 h (100 = growth as untreated, 0 = no growth, -100 = all killed)
Conditions in all cases: 10 µM unless noted
[1] = system: HCT-15 colon
[2] = system: HT29 colon
[3] = system: SNB-75 CNS
[4] = system: SNB-19 CNS
[5] = system: U251 CNS
[6] = system: PC-3 prostate
[7] = system: SK-MEL-5 melanoma
[8] = system: UACC-62 melanoma
[9] = system: LOX IMVI melanoma
[10] = system: SK-MEL-28 melanoma
[11] = system: SK-MEL-2 melanoma
[12] = system: EKVX NSCLC
[13] = system: SN12C renal
[14] = system: UO-31 renal
[15] = system: TK-10 renal
[16] = system: ACHN renal
[17] = system: CAKI-1 renal
[18] = system: A498 renal
[19] = system: CCRF-CEM leukemia
[20] = system: MOLT-4 leukemia

Measured: growth

COc1ccc(Cc2cnc(NC(=O)c3sc4ccccc4c3Cl)s2)cc1
active: [2] 8.15% | [3] 9.6%
inactive: [1] 15.9% | [4] 50.7% | [5] 20.8% | [6] 31.5% | [7] 27.8% | [8] 35.7% | [9] 45.9% | [10] 62.1% | [11] 43.9% | [12] 40.8% | [13] 28.7% | [14] 48.4% | [15] 63.1% | [16] 41.3% | [17] 41.9% | [18] 21.3% | [19] 21% | [20] 14.8%

CCOC(=O)Cn1c(=O)c2c3ccccc3n(C)c2n2nnc(-c3ccccc3)c12
inactive: [1] 114% | [2] 89.1% | [3] 105% | [4] 115% | [5] 87.8% | [6] 76.1% | [7] 74.1% | [8] 72.8% | [9] 86.2% | [10] 86.6% | [11] 97.1% | [12] 85.8% | [13] 81.8% | [14] 81.2% | [15] 129% | [16] 91.8% | [17] 81.2% | [18] 134% | [19] 68.4%
active: [20] -40.7%

COc1ccc(/C=C/C(=O)c2ccc(NC(=O)CSc3nnc(-c4cc(-c5ccccc5)nc5ccccc45)n3-c3ccccc3)cc2)cc1
inactive: [1] 92.5% | [2] 98.1% | [3] 100% | [4] 101% | [5] 102% | [6] 89.9% | [7] 97.5% | [8] 87.3% | [9] 96.5% | [10] 98.4% | [11] 107% | [12] 98% | [13] 92.7% | [14] 100% | [15] 112% | [16] 95.7% | [17] 90% | [18] 85.3% | [19] 88.3% | [20] 80.2%

CCOc1ccc(/C=N\N=C\c2ccc(OCC)cc2)cc1
inactive: [2] 34.5% | [3] 112% | [4] 98.3% | [5] 74.4% | [6] 67.1% | [7] 88.3% | [8] 79.9% | [9] 70.5% | [10] 105% | [11] 39.3% | [12] 103% | [13] 80.4% | [14] 79% | [15] 86.8% | [17] 46.3% | [18] 108% | [19] 118% | [20] 81%
active: [1] 7.98% | [16] 9.41%

O=C(CCl)Nc1ccc2c(Nc3cc(O)ccc3Cl)ncnc2c1
inactive: [18] 56.2%
active: [1] -81.3% | [2] -74.5% | [3] -96.7% | [4] -61.9% | [5] -89.8% | [6] -74.4% | [7] -88.4% | [8] -68.7% | [9] -81.6% | [10] -66.4% | [11] -76.5% | [12] -53.8% | [13] -83.4% | [14] -92.9% | [15] -66.9% | [16] -98.3% | [17] -86.1% | [19] -5.44% | [20] -24.4%

O=C(Nc1nc(C(=O)N2CCN(C(c3ccccc3)c3ccccc3)CC2)cs1)c1ccc(NC2CCCCC2)c([N+](=O)[O-])c1
inactive: [1] 96.9% | [2] 86.1% | [3] 86.1% | [4] 85.9% | [5] 83.5% | [6] 76.1% | [7] 60.6% | [8] 67.1% | [9] 91.5% | [10] 100% | [11] 104% | [12] 77.9% | [13] 85.6% | [14] 66.1% | [15] 100% | [16] 86.6% | [17] 78.4% | [18] 87.6% | [19] 95% | [20] 77.9%

O=C(Cn1nnc2ccccc21)N/N=C/c1ccccc1F
inactive: [1] 106% | [2] 99.5% | [3] 95.2% | [4] 103% | [5] 97.1% | [6] 96% | [7] 102% | [8] 88.5% | [9] 101% | [10] 108% | [11] 102% | [12] 106% | [13] 83.9% | [14] 87% | [15] 107% | [16] 106% | [17] 97.9% | [18] 85.5% | [19] 103% | [20] 104%

CCCCn1sc(=O)n(Cc2ccc(CNC(=O)OCc3ccc4c(Br)cc(Br)c(O)c4n3)cc2)c1=O
inactive: [2] 96.4% | [3] 14.4% | [4] 37.4% | [5] 11.2% | [6] 18.9% | [8] 37.6% | [9] 22.9% | [10] 67.4% | [11] 45.6% | [12] 103% | [13] 29.5% | [14] 42.7% | [15] 74.8% | [16] 33.6% | [17] 22.4% | [19] 18.1% | [20] 14.6%
active: [1] 9.07% | [7] -35.2% | [18] -7.85%

O=C(/C=C\c1ccco1)/C=C/c1ccco1
inactive: [1] 105% | [2] 108% | [3] 94.5% | [4] 105% | [5] 104% | [6] 95.6% | [7] 101% | [8] 100% | [9] 96.8% | [10] 110% | [11] 109% | [12] 99.5% | [13] 97.7% | [14] 76.3% | [15] 108% | [16] 110% | [17] 107% | [18] 97.5% | [20] 112%
active: [19] 8.75%

CC1(C)CC[C@]2(C(=O)N3CCOCC3)CC[C@]3(C)C(=CC[C@@H]4[C@@]5(C)C/C(=C/c6ccncc6)C(=O)C(C)(C)[C@@H]5CC[C@]43C)[C@@H]2C1
inactive: [3] 43% | [4] 47.5% | [5] 18.4% | [6] 10.9% | [12] 14.5% | [13] 18% | [14] 11% | [15] 35.9% | [16] 15.6% | [17] 16.7%
active: [1] 7.19% | [2] 5.31% | [7] -63.5% | [8] 2.88% | [9] -84% | [10] -14.4% | [11] -6.74% | [18] -20.3% | [19] -6.27% | [20] -16.9%

CC1(C)C2CC=C(/C=N/NC(=O)C3CCC(=O)N3)C1C2 (stereo not given)
inactive: [1] 104% | [2] 106% | [3] 91.6% | [4] 106% | [5] 101% | [6] 102% | [7] 101% | [8] 99.2% | [9] 96.9% | [10] 108% | [11] 102% | [12] 105% | [13] 104% | [14] 94.6% | [15] 97.2% | [16] 102% | [17] 97.4% | [18] 102% | [19] 104% | [20] 103%

O=C(Nc1ncc(Cc2ccccc2Cl)s1)c1cccs1
inactive: [1] 32% | [2] 43.6% | [3] 89.6% | [4] 82.9% | [5] 60.8% | [6] 64% | [7] 73.3% | [8] 45.9% | [9] 62.5% | [10] 85.2% | [11] 69.4% | [12] 77.7% | [13] 82.5% | [14] 70.8% | [15] 88% | [16] 73.2% | [17] 41.8% | [18] 67.1% | [19] 66.2% | [20] 61.7%

O=C(O)c1cn(C2CC2)c2cc(N3CCN(C(=O)N/N=C/c4ccccc4)CC3)c(F)cc2c1=O
inactive: [1] 98.4% | [2] 96.9% | [3] 98.9% | [4] 94.7% | [5] 101% | [6] 96% | [7] 94.9% | [8] 95.3% | [9] 80.7% | [10] 108% | [11] 98.7% | [12] 101% | [13] 112% | [14] 74% | [15] 96.5% | [16] 101% | [17] 93.3% | [18] 109% | [19] 96.9% | [20] 85.4%

O=C1OCC2=C1C(c1cccc(C(F)(F)F)c1)c1cc3c(cc1N2CCO)OCO3 (stereo not given)
active: [2] 6.68% | [19] 7.82%
inactive: [1] 25.2% | [3] 19% | [4] 30.1% | [5] 21% | [6] 25.9% | [7] 20% | [8] 48.4% | [9] 40.6% | [10] 57.3% | [11] 24% | [12] 49.7% | [13] 46.8% | [14] 47.3% | [15] 60.8% | [16] 42.8% | [17] 26.8% | [18] 20.9% | [20] 20%

CN1CCN(Cc2ccc(NC(=O)c3cncc(C#Cc4cncc5ncccc45)c3)cc2C(F)(F)F)CC1
active: [2] -4.72% | [8] 5.7% | [9] -85.7% | [11] -69.1% | [14] -10.2% | [16] 8.35% | [17] -19.7% | [18] -25.5% | [19] 3.31% | [20] 9.12%
inactive: [1] 19.7% | [3] 13.6% | [4] 46.7% | [5] 38.8% | [6] 23% | [7] 19.1% | [10] 12.4% | [12] 39.2% | [13] 21.3% | [15] 22%
